Laboratory results reported in PubChem BioAssay (NCATS).
Inconclusive results are not listed. Calls of active or inactive are those of the source. Calls come from the whole dose curve; as a rule, active = well fitted cell-killing curve with a large enough effect; inconclusive = small, poorly fitted or top-dose-only effect; inactive = flat fitted curve, though single readings scatter.

test: Quantitative highthroughput screen to assess conditional lethalithy of NOMO1 cells grown in RPMI1640 with dialyzed fetal bovine serum (RPMI+ds) (AID 1963877); conditions: NOMO1 in RPMI+dialyzed FBS viability, ATP luminescence, 48 h; series mostly up to 45.8 µM; viability: at the top concentration; note: nearly all actives have a fitted effect of over 30% in size
Source text: Assay Provider: Jason Cantor Ph.D.
Department of Biochemistry
University of Wisconsin-Madison, Madison, WI, USA
Chemical screening studies have identified drug sensitivities across hundreds of cancer cell lines but most putative therapeutics fail to translate. Discovery and development of drug candidates in models that more accurately reflect nutrient levels in human blood is a major challenge. Here we performed high-throughput screens in conventional versus Human Plasma-Like Medium (HPLM) to identify compounds that were "missed" when screening using the artificial culture condition. Sets of conditional anticancer compounds spanned phases of clinical development and included non-oncology drugs were assessed. […] We also traced conditional phenotypes for several chemotherapeutics to availability of HPLM-specific metabolites and confirmed others for compounds whose reported targets are encoded by nonessential genes. Our findings establish generalizable strategies for exploiting conditional lethality in HPLM to reveal therapeutic candidates and mechanisms of action in cancer cells.
Described herein are the results of each viability screens against three cell lines: NOMO1 (an acute myeloid leukemia cell line); P12-Ichikawa (a T-cell acute lymphoblastic leukemia); and SEM (a B-cell ALL). Each assay was screened using 3 different cell culture media: homemade human plasma-Like medium with 10% dialyzed fetal bovine serum (HPLM+ds); RPMI1640 with 10% untreated FBS and 5mM glucose (RPMI+s); and RPMI1640 with 10% dialyzed fetal bovine serum and 5 mM glucose (RPMI+ds).
PROTOCOL TABLE (as described by Inglese J, Shamu CE and Guy RK. 2007)
SEQUENCE No. (e.g., 1, 2, 3, etc.); […] (e.g., Cells, Incubation, Reagent, etc.); VALUE and DESCRIPTION.
1; Cells; 5 uL; white, solid bottom 1536-well Greiner assay plate.
2; Compounds; 23 nL; Kalypsis pin tool (Wako USA) equipped with a 1536-well pin head to transfer to the assay plates.
3; Incubation; 48 hours; 37C incubation.
4; Reagent; 3 uL; CellTiter Glo (Promega).
5; Incubation; 5 min, room temperature
6; Detection; Luminescence, Viewlux PerkinElmer.
NOTES (numbers refer to Sequence numbers above)
1. Briefly, 5 ul of cell reagent was dispensed using a Multidrop Combi Dispenser. The NOMO1 and SEM cells were plated at 500 cells/well and the P12-Ichikawa line at 1000 cells/well.
2. After seeding the cells, 23 nL of MIPE 4.1 library compounds (in DMSO) were added to each plate using a Kalypsys 1536 Pintool dispenser. Bortezomib at final concentration of […] and DMSO were added to each plate as positive and negative controls respectively. For each screen, MIPE 4.1 compounds were added over an eleven-point concentration range […] in 3-fold dilutions.
3. Each plate was covered with a stainless steel gasketed lid to prevent evaporation and incubated for 48 hour at 37C, 95% relative humidity, and 5% CO2.
4-5. Three microliter CellTilter-GloTM luminescent substrate mix (Promega) reagent was added to the assay plate and incubated at room temperature for 5 min.
6. The luminescence signal was measured using a ViewLux (PerkinElmer) multiplate reader with a 2 second exposure time per plate. Data for each compound were normalized as percent viability such that measurements for DMSO and the empty well controls in each plate were defined as 100% and 0%, respectively.
Potency is the fitted concentration of half-maximal effect.

Row | SMILES | viability | Potency
1 | CC1=C2C[C@@H]3[C@@H](CC=C4C[C@@H](O)CC[C@@]43C)[C@@H]2CC[C@]12O[C@H]1C[C@H](C)CN[C@H]1[C@H]2C | 85.7% (inactive) | 
2 | C[C@@]12OC(=O)[C@]1([C@@H](O)[C@@H]1C=CCCC1)NC(=O)[C@H]2CCCl |  | 0.209 µM (active)
3 | Cc1cc(SCc2sc(-c3ccc(C(F)(F)F)c(F)c3)nc2C)ccc1OCC(=O)O | 104% (inactive) | 
4 | Oc1ccc2c3c1O[C@H]1c4[nH]c5c(c4C[C@@]4(O)[C@@H](C2)N(CC2CC2)CC[C@]314)C[C@@]1(O)[C@H]2Cc3ccc(O)c4c3[C@@]1(CCN2CC1CC1)[C@H]5O4 | 101% (inactive) | 
5 | c1cc2c(cc1[C@H]1OC[C@H]3[C@H]1CO[C@H]3c1ccc3c(c1)OCO3)OCO2 | 98.2% (inactive) | 
6 | C[C@]12Cc3cn[nH]c3C[C@@H]1CC[C@@H]1[C@H]2CC[C@@]2(C)[C@H]1CC[C@]2(C)O | 101% (inactive) | 
7 | CCNC(=O)C[C@@H]1N=C(c2ccc(Cl)cc2)c2cc(OC)ccc2-n2c(C)nnc21 |  | 9.35 µM (active)
8 | CCOC(=O)c1c(C(C#N)=CN)c2ccc(Cl)c(Cl)c2n1C | 111% (inactive) | 
9 | COc1ccc2c(c1OC)CN1CCc3cc4c(cc3C1C2)OCO4 (stereo not given) |  | 1.66 µM (active)
10 | CNC(=O)c1ccc(N2C(=S)N(c3ccc(C#N)c(C(F)(F)F)c3)C(=O)C23CCC3)cc1F | 104% (inactive) | 
11 | C[C@@H]1C[C@@H]([C@H](O)CC2CC(=O)NC(=O)C2)C(=O)[C@@H](C)C1 |  | 1.66 µM (active)
12 | CC(NC(C)(C)C)C(=O)c1cccc(Cl)c1 (stereo not given) | 90.2% (inactive) | 
13 | Fc1ccc(C(OCCN2CCN(CCCc3ccccc3)CC2)c2ccc(F)cc2)cc1 |  | 20.9 µM (active)
14 | C[C@]12CC[C@H]3[C@@H](CCC4=CC(=O)CC[C@@]43C)[C@H]1CC[C@H]2O | 98.5% (inactive) | 
15 | CC(C)(O)C=CC(=O)[C@](C)(O)[C@H]1[C@H](O)C[C@]2(C)[C@@H]3CC=C4[C@@H](C=C(O)C(=O)C4(C)C)[C@]3(C)C(=O)C[C@@]12C |  | 0.166 µM (active)
16 | C=C[C@@H]1CN2CCC1C[C@@H]2[C@@H](O)c1ccnc2ccccc12 (stereo not given in full) | 87.9% (inactive) | 
17 | CC(C)(O)C(=O)Nc1ccc([N+](=O)[O-])c(C(F)(F)F)c1 |  | 1.87 µM (active)
18 | CC[C@@H](C(N)=O)N1CCCC1=O | 95.6% (inactive) | 
19 | COc1cccc2c1[C@]13CCN(CC4CC4)[C@H](C2)[C@]1(OC)CCC(=O)C3 | 88.8% (inactive) | 
20 | CC1=C(O)C(=O)C=C2C1=CC=C1[C@@]2(C)CC[C@@]2(C)[C@@H]3C[C@](C)(C(=O)O)CC[C@]3(C)CC[C@]12C |  | 2.64 µM (active)

Row | SMILES | viability | Potency
21 | C#C[C@]1(O)C=C[C@@H]2[C@@H]3CCC4=CC(=O)CC[C@@H]4[C@H]3CC[C@@]21CC | 99.5% (inactive) | 
22 | CC(=CCCC1=CCC(C2=CC(=O)OC2O)OC1O)CCC1=C(C)CCCC1(C)C (stereo not given) | 92.6% (inactive) | 
23 | O=S(=O)(F)Cc1ccccc1 | 82.3% (inactive) | 
24 | COc1ccc(N(C(=O)Oc2c(C)cccc2C)c2ccnc(Nc3ccc(N4CCN(C)CC4)cc3)n2)c(OC)c1 | 69.3% (inactive) | 
25 | CC(C)(C)c1cc(C=C(C#N)C#N)cc(Br)c1O | 92.5% (inactive) | 
26 | CN1C(=O)COc2c(C(=O)NC3CN4CCC3CC4)cc(Cl)cc21 (stereo not given) | 109% (inactive) | 
27 | C[C@](O)(CS(=O)(=O)c1ccc(F)cc1)C(=O)Nc1ccc(C#N)c(C(F)(F)F)c1 | 101% (inactive) | 
28 | O=C(Oc1ccc([N+](=O)[O-])cc1)N1CCC(C(O)(c2ccc3c(c2)OCO3)c2ccc3c(c2)OCO3)CC1 | 87.7% (inactive) | 
29 | CCOP(=O)(OCC)C(C)NC(=O)N(CCCl)N=O (stereo not given) | 102% (inactive) | 
30 | O=C1C=CC[C@@H]2[C@H]3CCCN4CCC[C@@H](CN12)[C@@H]34 | 94.2% (inactive) | 
31 | COC1(CS(=O)c2ccccc2)CCN(CCc2c[nH]c3ccc(F)cc23)CC1 (stereo not given) | 91.9% (inactive) | 
32 | O=C(Oc1ccc([N+](=O)[O-])cc1)N1CCN(Cc2cccc(Oc3ccccc3)c2)CC1 | 97.4% (inactive) | 
33 | O=c1[nH]c2ccccc2n1CCCN1CCC(n2c(=O)[nH]c3cc(Cl)ccc32)CC1 | 85.8% (inactive) | 
34 | C[C@]12CC[C@H]3[C@@H](CCC4=CC(=O)CC[C@@]43C)[C@H]1CC[C@H]2OC(=O)CCC1CCCC1 | 100% (inactive) | 
35 | CN1CCN(c2ccc([N+](=O)[O-])c3no[n+]([O-])c23)CC1 | 80.1% (inactive) | 
36 | CC(=O)N(C)c1cccc(-c2ccnc3c(C(=O)c4cccs4)cnn23)c1 | 96% (inactive) | 
37 | CC(N[C@H]1C[C@H]1c1ccccc1)c1ccc2c(c1)OCCO2 (stereo not given in full) | 104% (inactive) | 
38 | CC=C(C)C(=O)O[C@H]1C(C)=C2[C@@H]3OC(=O)[C@@](C)(O)[C@@]3(O)[C@@H](OC(=O)CCC)C[C@](C)(OC(C)=O)[C@@H]2[C@@H]1OC(=O)CCCCCCC |  | 0.0662 µM (active)
39 | CC(C)[C@]12O[C@@H]1[C@@H]1O[C@]13[C@]1(O[C@H]1C[C@@H]1C4=C(CC[C@@]13C)C(=O)OC4)[C@H]2O |  | 0.0012 µM (active)
40 | O=c1[nH]c2ccccc2n1C1CCN(Cc2ccc(-c3[nH]c4cc5ncnc5cc4nc3-c3ccccc3)cc2)CC1 | 92% (inactive) | 
